From the supplement of paper PMC6555819

Test system: LXRa homodimer (NR concentration 270 nM)
Experiment: PBM binding z-score (relative to random genomic background probes); higher = stronger binding; sequences stand for … in GC…GCGATTGACAGCGTAGAATGAAGG
Procedure, shortened: (§1)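 Custom Agilent 4×180K protein-binding microarrays carried double-stranded probes. Their 34-nt variable regions held direct-repeat seeds, single-nucleotide variants, half-site ablations and random human genomic background sequences. Arrays were incubated 1 h with ligand-free nuclear receptor dimers in PBS pH 7.4, 2% milk, 0.02% Triton X-100, 1 mM DTT, 0.2 mg/mL BSA and 0.4 mg/ml salmon testes DNA. Antibodies against each partner (one per run) detected binding, and scanned fluorescence was regression-normalized. Binding z-scores use random background probes as reference.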

Sequence	PBM binding z-score
TCAGAGAGGTGAAGGTAACTCAGGTACGCAGTCG	-0.198
GGTAGTTGGTCAGTAAAAGGTCACACACCGGTCG	4.91
GTACCAAGGTGAATAGTTCGTTGATGAGTAGGCG	-0.116
TCTATTAGTTGAATAGGGCAACCGAAACAGCGGA	-0.213
CAAACTAGGTCACAGAGCTCAAAGTCCGTGCGTA	0.278
ATCTCTTGGTAACAAGTTCAGTGAAAGAGAGGAC	0.452
TCAGACAGGTCAAGGTAACTCAGGTACGCAGTCG	0.984
TCGAGTAGGTTAGTCGGGGCGTTCAGCCAACATA	-0.481
TCTGCTAGGTCAGTTGGTCAGCTCACGAGCTGCC	-0.62
AGAACGAGGGCACGCTGAGTTGATTGCAGAGTAG	-0.818
AGAACGAGGGCACGCTGAGTAGATAGCAGAGTAG	-0.626
ATATGTAGGTTACATCCGGGTCATTCCGGCTATG	1.81
AGAACGCGGGCACGCTGAGTTGATAGCAGAGTAG	-0.326
TCTTGTAGATCAATAGAGGCTAAGAAAGTGCGCT	-0.573
CCTAGCAGGCCAATCTGGGTCACTGAAGGCTTGA	-0.588
CCTTACGGGTCACGAGGTTACAGCACGACGAGCG	0.542
TCTTGTAGATCAGCAGGTGAAGAAAGCTGGCCAA	-0.605
ACTATTAGCTGACTTAGGGCAACCGATACGACGC	0.194
AGAACGAGGGCAATGAGTTGATCGCACGGGTGGC	-0.712
TTACCAAGGTGAAGGTCGTCGATCCCTCTGTAGA	-0.48

Sequence	PBM binding z-score
CTCGAAAGGTCGGTTGAGGTGAATATACGGATAA	0.0954
CGTCCAAGGTCAAGGCTAGGTCAGTGAAAGCATT	1.5
ACTAGCAGGCAAAGGGTCACTCAAGATTAGTCCG	0.422
TCTTGTAGAACAAAGGTTAAGAAAGCCGAAGCCT	-0.0357
TAACCTAGGTCATGGGCCAGTATACCACGCGAAC	1.74
CTACCAAGGTGAACAAGGTCGTTGCTTACTATTC	0.37
TGTGCTAGGTCAGTTGGTCAGCTAACGAGCTGCC	-0.546
TCTGGTTGGTCACGGAGGTCACACACGACGGGTA	2.85
AGTCAAAGTTCATCTAGGTGACGTAAGATATGCT	5.06
GCTCTTAGTTGAAAGGGCAACCGAATGATTCTCG	0.194
CGTCCAAGGTCAGGGTCAGTGAAAGAGACTCGAA	-0.0372
TCATATAGCTAAAGGTGAAAGTCGAACGATATGA	-0.213
AGAATGAGGTTACCAAAGATCAGGTAAACGCTTG	-0.313
GCTGCTAGGTCAACTGATGGTTAGCTAAAGCTCG	0.0508
TCGAGTAGGTTACTCGGGGCATTCAGCCAACATA	-0.382
AGAAGGAGGGCACGCTGAGTTGATAGCAGAGTAG	-0.359
GCATATAGGTAATACATGGTGAAAGTCCGATTGT	0.188
GCTATTAGTTGAAAAGGCAACCGAATGATTCTCG	-0.222
CAAACTAGGTCAAGGTCAACGTCGGTTTGTGCCA	3.32
GCTTGTAAATCAAGGTTAAGAAAGACTAAGCTAA	0.223

Test system: LXRb:RXRa (NR concentration 270 nM, RXRa partner concentration 90 nM)
Experiment: as above
Procedure, shortened: as §1

Sequence	PBM binding z-score
TCAGAGAGGTGAAGGTAACTCAGGTACGCAGTCG	0.909
GGTAGTTGGTCAGTAAAAGGTCACACACCGGTCG	4.07
GTACCAAGGTGAATAGTTCGTTGATGAGTAGGCG	0.214
TCTATTAGTTGAATAGGGCAACCGAAACAGCGGA	0.664
CAAACTAGGTCACAGAGCTCAAAGTCCGTGCGTA	2.01
ATCTCTTGGTAACAAGTTCAGTGAAAGAGAGGAC	0.565
TCAGACAGGTCAAGGTAACTCAGGTACGCAGTCG	3.22
TCGAGTAGGTTAGTCGGGGCGTTCAGCCAACATA	-0.0286
TCTGCTAGGTCAGTTGGTCAGCTCACGAGCTGCC	0.62
AGAACGAGGGCACGCTGAGTTGATTGCAGAGTAG	-0.114
AGAACGAGGGCACGCTGAGTAGATAGCAGAGTAG	0.201
ATATGTAGGTTACATCCGGGTCATTCCGGCTATG	2.68
AGAACGCGGGCACGCTGAGTTGATAGCAGAGTAG	-0.68
TCTTGTAGATCAATAGAGGCTAAGAAAGTGCGCT	0.151
CCTAGCAGGCCAATCTGGGTCACTGAAGGCTTGA	0.364
CCTTACGGGTCACGAGGTTACAGCACGACGAGCG	4.17
TCTTGTAGATCAGCAGGTGAAGAAAGCTGGCCAA	-0.0895
ACTATTAGCTGACTTAGGGCAACCGATACGACGC	-0.149
AGAACGAGGGCAATGAGTTGATCGCACGGGTGGC	-0.452
TTACCAAGGTGAAGGTCGTCGATCCCTCTGTAGA	1.09

Sequence	PBM binding z-score
CTCGAAAGGTCGGTTGAGGTGAATATACGGATAA	1.76
CGTCCAAGGTCAAGGCTAGGTCAGTGAAAGCATT	4.11
ACTAGCAGGCAAAGGGTCACTCAAGATTAGTCCG	2.94
TCTTGTAGAACAAAGGTTAAGAAAGCCGAAGCCT	1.97
TAACCTAGGTCATGGGCCAGTATACCACGCGAAC	3.44
CTACCAAGGTGAACAAGGTCGTTGCTTACTATTC	2.11
TGTGCTAGGTCAGTTGGTCAGCTAACGAGCTGCC	-0.0513
TCTGGTTGGTCACGGAGGTCACACACGACGGGTA	3.58
AGTCAAAGTTCATCTAGGTGACGTAAGATATGCT	3.69
GCTCTTAGTTGAAAGGGCAACCGAATGATTCTCG	0.812
CGTCCAAGGTCAGGGTCAGTGAAAGAGACTCGAA	3.66
TCATATAGCTAAAGGTGAAAGTCGAACGATATGA	1.26
AGAATGAGGTTACCAAAGATCAGGTAAACGCTTG	3.44
GCTGCTAGGTCAACTGATGGTTAGCTAAAGCTCG	1.97
TCGAGTAGGTTACTCGGGGCATTCAGCCAACATA	0.814
AGAAGGAGGGCACGCTGAGTTGATAGCAGAGTAG	0.551
GCATATAGGTAATACATGGTGAAAGTCCGATTGT	-0.279
GCTATTAGTTGAAAAGGCAACCGAATGATTCTCG	-0.163
CAAACTAGGTCAAGGTCAACGTCGGTTTGTGCCA	4.35
GCTTGTAAATCAAGGTTAAGAAAGACTAAGCTAA	0.926
